PubChem BioAssay
Potency and affinity values are given separately. Inconclusive results are not listed. Active and inactive are the calls of the source. Unless noted, the rule behind the calls is not given here.

Columns and labels:
[1] = cytotoxicity in PAX8-dependent RMG-1 cells, dose response, cell-based, cherry-pick (AID 687029;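 active = signal drop whose fitted half-maximal concentration is at most twice the top valid dose, in every test run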;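 note: cells exposed to compound for 96 hours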)
[2] = cytotoxicity in IOSE-T80 ovarian epithelial cells, dose response, selectivity assay for PAX8 inhibitor project, cell-based, cherry-pick (AID 687032;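 active = fitted half-maximal concentration for viability loss no higher than twice the top valid dose, in every repeat run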;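 note: cells exposed to compound for 96 h before reading; 0% = neutral control wells and -100% = 2 µM mitoxantrone kill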)
[3] = inhibitors of CMV-promoter luciferase reporter, dose response, counter-screen for Pax8 inhibitor project, cell-based, HEK293, luminescence, dry powder (AID 743020;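 active = signal-lowering compounds whose fitted half-maximal concentration is at or below twice the top tested dose in every run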;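 note: HEK293 cells stably expressing the CMV luciferase reporter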)
[4] = non-specific cell cytotoxicity, dose response, cytotoxicity control for PAX8 inhibitor project, plate reader, dry powder samples (AID 743021)
[5] = IGROV1 ovarian cancer cell cytotoxicity, dose response, PAX8 inhibitor project, plate reader, dry powder samples (AID 743043);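 note: more negative means fewer viable cells or more cytotoxicity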
[6] = NIH:OVCAR-3 ovarian cancer cell cytotoxicity, dose response, PAX8 inhibitor project, plate reader, dry powder samples (AID 743044); settings: max activity: at 35 µM, stronger effect = lower value unless noted
[7] = IOSE-T80 ovarian epithelial cell cytotoxicity, dose response, cytotoxicity control for PAX8 inhibitor project, plate reader, dry powder samples (AID 743045);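 note: 0% = neutral control median and -100% = positive control median; more negative values mean more cell killing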
[8] = A2780 ovarian cancer cell cytotoxicity, dose response, cytotoxicity control, plate reader, dry powder samples (AID 743046);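 note: 0% = neutral control wells and -100% = cytotoxic reference compound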

Measured: max activity

C#CCN(C[C@@H]1[C@@H](OC(=O)NCCCCCC)[C@@H](OC(=O)NCCCCCC)Cn2c(=O)ccc(=O)n21)S(=O)(=O)c1ccc(C)cc1
inactive: [1] | [2] | [3]

COc1ccc(S(=O)(=O)/N=C2\C=C(Nc3ccc(O)cc3)C(=O)c3ccccc32)cc1
inactive: [1] | [2] | [3]

COc1ccccc1-c1ccc(OCCCN2CCC(C(O)(c3ccccc3)c3ccccc3)CC2)cc1
inactive: [1] | [2] | [3]

COc1ccc(C(=O)NNC(=O)c2ccccn2)cc1
inactive: [1] | [2] | [3]

CCCCCCN1C[C@@H](n2cc(-c3ccc(F)cc3)nn2)[C@H](O)C[C@@H]1c1ccc(Cl)cc1
inactive: [1] | [2] | [3] | [4]

N#Cc1ccc(NC(=O)COC(=O)C2CCC2)cc1
inactive: [1] | [2] | [3] | [4]

COc1ccc(COC(=O)c2cc([N+](=O)[O-])ccc2N2CCOCC2)cc1F
inactive: [1] | [2] | [3] | [4]

FC(F)(F)c1nnc2c(Sc3ccc(Cl)cc3)nc3ccccc3n12
inactive: [1] | [2] | [3] | [4]

CC(C)c1ccc(/C=C(\c2nc3ccccc3[nH]2)S(=O)(=O)c2ccccc2)cc1
inactive: [1] | [2] | [3] | [4]

O=C(NCC1CCCO1)C(=Cc1cccc([N+](=O)[O-])c1)C(=O)NCC1CCCO1 (configuration not stated)
inactive: [1] | [2] | [3] | [4]

Cc1ccc(-c2cn3cc(C)ccc3n2)cc1
inactive: [1] | [2] | [3] | [4]

CC[C@@]1(O)C(=O)OCc2c1cc1n(c2=O)Cc2cc3c(CN(C)C)c(O)ccc3nc2-1
inactive: [1] | [2] | [3] | [4]

C[C@H](CO)N1C[C@H](C)[C@@H](CN(C)Cc2ccccc2)OCCCC[C@H](C)Oc2ccc(NC(=O)Nc3ccc(C(F)(F)F)cc3)cc2C1=O
inactive: [1] | [2] | [3] | [4]

CC(=O)NC(CCc1ccc(Cl)c(Cl)c1)c1cccc(O)c(=O)c1 (configuration not stated)
inactive: [1] | [2] | [3] | [4]

CN(CCc1cn[nH]c1)Cc1nc(C(c2ccccc2)c2ccccc2)no1
inactive: [1] | [2] | [3] | [4]

COc1ccc(NC(=O)C(Sc2nnc(-c3ccncc3)n2-c2ccccc2C)c2ccccc2)cc1Cl (configuration not stated)
inactive: [1] | [2] | [3] | [4]

O=C(Nc1nc(-c2cccs2)c(-c2cccs2)s1)C1(c2ccccc2)CC1
inactive: [1] | [2] | [3] | [4]

CCN(CC)c1ccc(C(NC(=O)C(C)C)c2ccc3cccnc3c2O)cc1 (configuration not stated)
inactive: [1] | [2] | [3] | [4]

C[C@H](O)C#Cc1ccc2c(c1)O[C@H](CN(C)Cc1ccc(-c3ccccc3)cc1)[C@@H](C)CN([C@@H](C)CO)S2(=O)=O
inactive: [1] | [2] | [3] | [4]

C[C@H]1CCCCO[C@@H](CN(C)Cc2ccc(C(F)(F)F)cc2)[C@@H](C)CN([C@@H](C)CO)C(=O)c2cc(NS(=O)(=O)c3ccc(Cl)cc3)ccc2O1
inactive: [1] | [2] | [3] | [4]

C=C1C(=O)[C@@]23[C@H](O)C[C@@H]4C(C)(C)CC[C@H](O)[C@@]4(C)[C@@H]2CC[C@@H]1[C@H]3O
inactive: [1] | [2] | [3] | [4]

O=S(=O)(/C(=C/c1ccc(C(F)(F)F)cc1)c1nc2ccccc2[nH]1)c1ccccc1
inactive: [1] | [2] | [3] | [4]

N=c1n(Cc2ccccc2)c2ccccc2n1CC(O)COc1ccc(Cl)cc1Cl (configuration not stated)
inactive: [1] | [2] | [3] | [4]

O=C(N/N=C/c1ccsc1)c1cc(-c2cccs2)nc2ccccc12
inactive: [1] | [2] | [3] | [4]

C#CCN(C[C@H]1[C@H](OC(=O)Nc2c(C)noc2C)[C@H](OC(=O)Nc2c(C)noc2C)C[C@@H](C(=O)OC)[C@H]1C(=O)OC)S(=O)(=O)c1ccc(C)cc1
inactive: [1] | [2] | [3] | [4]

Oc1ccc(/C=N\Nc2cc(N3CCOCC3)nc(N3CCOCC3)n2)c(O)c1
inactive: [1] | [2] | [3] | [4]

O=C(NC1CC1)c1ccc2c(c1)C1C3CCC(C3)C1C(c1ccccc1)N2 (configuration not stated)
inactive: [1] | [2] | [3] | [4]

C=CCC[C@H](Cc1ccc(F)cc1)C(=O)OC[C@H](Cc1c[nH]c2ccccc12)NC(=O)[C@H](CC=C)CC(=O)N(CCO)Cc1ccccc1
inactive: [1] | [2] | [3] | [4]

C=CC[C@H](CC(=O)N(CCO)Cc1ccccc1)C(=O)N[C@@H](COC(=O)[C@H](CC=C)CC(=O)OC(C)(C)C)Cc1c[nH]c2ccccc12
inactive: [1] | [2] | [3] | [4]

O=C1/C(=C\c2ccc(Cl)c(Cl)c2)CN(C(=O)CCN2CCOCC2)C/C1=C/c1ccc(Cl)c(Cl)c1
inactive: [1] | [2] | [3] | [4]

Cc1cc(Sc2nnc(N)s2)c2ccccc2n1
inactive: [1] | [2] | [3] | [4]

Cc1ccc(S(=O)(=O)c2nc(S(=O)(=O)c3ccccc3)sc2N2CCN(C)CC2)cc1
inactive: [1] | [2] | [3] | [4]

Cc1[nH]nc2nc(SCC(=O)NC3CCCCC3)n(-c3ccc(Br)cc3)c(=N)c12
inactive: [1] | [2] | [3] | [4]

O=C1c2ccccc2C(=O)c2[nH]c(=O)[nH]c21
inactive: [1] | [2] | [3] | [4]

O=C(CN1C(=O)c2ccccc2S1(=O)=O)N1CCc2ccccc21
inactive: [1] | [2] | [3] | [4]

O=C1C=CC(=C(c2ccc(O)cc2)c2ccc(O)cc2)C=C1
inactive: [1] | [2] | [3] | [4]

Cn1c(CCN2CCN(c3ccccn3)CC2)nc2cc(NS(=O)(=O)c3ccc(Cl)cc3)ccc21
inactive: [1] | [2] | [3] | [4]

O=C(Nc1ccc(Cl)cc1)Nc1ccc(N2CCCC2)c(S(=O)(=O)Nc2ccccc2Cl)c1
inactive: [1] | [2] | [3] | [4]

COc1ccc(-c2ccc3c(c2)[C@H]2[C@H](CCN2S(=O)(=O)c2ccc(OC)cc2)[C@H](CO)N3C)cc1
inactive: [1] | [2] | [3] | [4]

CC(=O)N1CCN(c2ccc(NC(=O)c3ccc([N+](=O)[O-])o3)cc2Cl)CC1
inactive: [1] | [2] | [3] | [4]

O=C(Nc1ccc(S(=O)(=O)NC2=NCCCCC2)cc1)c1ccc([N+](=O)[O-])s1
inactive: [1] | [2] | [3] | [4]

O=C(Nc1cccc(C2=NCCN2)c1)Nc1cccc(C2=NCCN2)c1
inactive: [1] | [2] | [3] | [4]

O=C(Nc1cccc(NC(=O)c2ccccc2Cl)c1)c1ccc([N+](=O)[O-])o1
inactive: [1] | [2] | [3] | [4]

C[C@@H]1CCCCO[C@H](CN(C)Cc2ccncc2)[C@H](C)CN([C@@H](C)CO)C(=O)c2cc(NC(=O)NC3CCCCC3)ccc2O1
inactive: [1] | [2] | [3] | [4]

CN1c2ccc(-c3ccccc3)cc2[C@@H]2[C@@H](CCN2C(=O)NC2CCCCC2)[C@@H]1CO
inactive: [1] | [2] | [3] | [4] | [5] | [6] 7.48% [at 0.26 µM, stronger effect = lower value] | [7] | [8]

C[C@@H]1CCCCO[C@@H](CN(C)S(=O)(=O)c2cccs2)[C@H](C)CN([C@H](C)CO)C(=O)c2cc(NC(=O)Nc3ccc(C(F)(F)F)cc3)ccc2O1
inactive: [1] | [2] | [3] | [4] | [5] | [6] 9.36% [at 2.1 µM, stronger effect = lower value] | [7] | [8]

Cc1ccccc1N=C1N=C(N)c2ccccc21
inactive: [1] | [2] | [3] | [4]

C[C@H]1CN([C@@H](C)CO)S(=O)(=O)c2ccc(-c3ccc(C#N)cc3)cc2O[C@@H]1CN(C)Cc1cccc(F)c1
inactive: [1] | [2] | [3] | [4] | [5] | [6] -11.6% [at 16 µM, stronger effect = lower value] | [7] | [8]

C[C@@H]1CN([C@@H](C)CO)C(=O)c2cc(NC(=O)Nc3ccc(C(F)(F)F)cc3)ccc2O[C@@H](C)CCCCO[C@H]1CN(C)C(=O)c1ccccc1
inactive: [1] | [2] | [3] | [4] | [5] | [6] 12.6% [at 0.26 µM, stronger effect = lower value] | [7]
